Inconclusive results are not listed. The source made the active and inactive calls. Unless noted, calls follow the shape of the full dose curve.
Tests used:
[1] = Nuclear factor erythroid 2-related factor 2/antioxidant responsive element (Nrf2/ARE) small molecule agonists: qHTS cell viability counter screen in human keratinocytes (AID 1919968; active = well fitted curve in the direction sought with a large enough effect in the repeat runs; an effect the other way counts as inactive or inconclusive; also: nearly all actives have a fitted effect of over 55% in size; also: potency is read from the fitted curve at half-maximal effect)
Method in brief: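 Fluorescence read-out from CellTiter-Fluor after 1 h at 37 C. Wells held HaCaT-derived ARE-luciferase reporter cells (1,500/well) treated 23 h with DMSO-dissolved compounds. Run in the same wells as the luciferase agonist read.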

[2] = target: Gonadotropin-releasing hormone receptor (Homo sapiens) (UniProt P30968); experiment: Human gonadotropin-releasing hormone receptor (GnRHR) small molecule agonists, calcium flux assay in GnRHR-HEK293 cells (AID 1920063); also: nearly all actives have a fitted effect of over 35% in size
Method in brief: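 Calcium-dye fluorescence, Ex/Em=480/540, recorded every 1 sec over 3 min after compound addition to GnRHR-HEK293 cells. Cells had been seeded 18 hours earlier and dye-loaded for 1 hour at 37 C. Fifteen concentrations, triplicates.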

[3] = target: KiSS-1 receptor (Homo sapiens) (UniProt Q969F8); experiment: Human kisspeptin (KISS1R) small molecule agonists, calcium flux assay in KISS1R-HEK293 cells (AID 1920064; active = well fitted curve in the direction sought with a large enough effect in the repeat runs; an effect the other way counts as inactive or inconclusive)
Method in brief: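 Calcium flux read-out: kinetic fluorescence at Ex/Em=480/540, 1 s intervals over 3 min, after pin-tool compound addition to dye-loaded KISS1R-HEK293 cells. Fifteen concentrations, triplicates.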

[4] = G protein-coupled receptor (GPCR) small molecule agonists, calcium flux assay: HEK293 wild type cell line counter screen (AID 1920065)
Method in brief: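 Agonist mode; 18 h seeding at 37 C, 1 h dye load at 37 C; compounds pinned from DMSO, ATP as positive control; kinetic fluorescence 480/540 nm, 3 min, 1 s reads; 15 concentrations, triplicate.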

[5] = p53 small molecule agonists, cell-based qHTS assay: qHTS cell viability counter screen (AID 1963581); also: nearly all actives have a fitted effect of over 45% in size
Method in brief: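 Cytotoxicity read-out: ATP-based luminescence (CellTiter-Glo, 30 min RT) measured in the same wells as the p53 reporter assay, HCT-116 p53RE-bla cells, 16 h compound exposure at 37 C.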

[6] = p53 small molecule agonists, cell-based qHTS assay (AID 1963582; active = well fitted activation curve with a large enough effect in the signal ratio in the repeat runs, not every such curve was filed as active; the % refers to the signal ratio; also: potency is read from the fitted curve at half-maximal effect)
Method in brief: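 Fluorescence intensity read-out of a beta-lactamase reporter under a p53 response element. Cells were exposed to DMSO-dissolved compounds for 16 h at 37 C, then developed with FRET substrate for 2 h at RT.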

[7] = target: 5-hydroxytryptamine receptor 2A (Homo sapiens) (UniProt P28223); experiment: 5-hydroxytryptamine receptor 2A (HTR2A) small molecule antagonists, cell-based qHTS assay (AID 1963586); also: nearly all actives have a fitted effect of over 45% in size; also: potency is read from the fitted curve at half-maximal effect
Method in brief: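 CHO cells stably expressing human HTR2A were plated for 18 h at 37 C, then loaded with calcium dye for 1 h. Compounds were preincubated 5 min at room temperature before DOI (4 nM solution) was added. Kinetic fluorescence was read for 3 min.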

[8] = target: 5-hydroxytryptamine receptor 2A (Homo sapiens) (UniProt P28223); experiment: 5-hydroxytryptamine receptor 2A (HTR2A) small molecule agonists, cell-based qHTS assay (AID 1963587); also: nearly all actives have a fitted effect of over 30% in size; also: potency is read from the fitted curve at half-maximal effect
Method in brief: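 CHO cells stably expressing human HTR2A, plated 18 h, loaded with calcium dye 1 h at 37 C. Agonist mode: compounds added and intracellular calcium fluorescence recorded kinetically for 2 min at 1 sec intervals.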

[9] = target: Muscarinic acetylcholine receptor M1 (Homo sapiens) (UniProt P11229); experiment: Cholinergic receptor muscarinic 1 (CHRM1) small molecule antagonists, cell-based qHTS assay (AID 1963588); also: nearly all actives have a fitted effect of over 40% in size
Method in brief: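 Compounds were tested at 15 concentrations in three independent runs. Dye-loaded CHRM1-CHO cells were exposed 5 min at room temperature before stimulation by acetylcholine added at 50nM. Intracellular calcium was read kinetically on FDSS for 3 min.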

[10] = target: Muscarinic acetylcholine receptor M1 (Homo sapiens) (UniProt P11229); experiment: Cholinergic receptor muscarinic 1 (CHRM1) small molecule agonists, cell-based qHTS assay (AID 1963589); also: nearly all actives have a fitted effect of over 35% in size
Method in brief: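 Calcium flux read-out: kinetic fluorescence at 1 sec intervals after pin-tool compound addition to dye-loaded CHRM1-CHO cells (human M1). Agonist mode; 15 concentrations tested in triplicate independent runs.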

[11] = cAMP Responsive Elements (CRE) small molecule agonists, cell-based qHTS assay (AID 1963590)
Method in brief: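 Beta-lactamase reporter readout: LiveBLAzer B/G FRET substrate, 2 h at room temperature, added after 3 h compound treatment of CRE-bla HEK 293T cells at 37 C/5% CO2.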

[12] = target: Beta-2 adrenergic receptor (Homo sapiens) (UniProt P07550); experiment: Adrenergic beta2 receptor (ADRB2) small molecule antagonists, cell-based qHTS assay (AID 1963592); also: nearly all actives have a fitted effect of over 50% in size; also: potency is read from the fitted curve at half-maximal effect; as to activity change, negative = inhibition: series mostly up to about 92 µM
Method in brief: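 Assay format: CHO-ADRB2 cells, 18-20hr seeding at 37C/5% CO2, then compound plus 1nM isoproterenol agonist mix for 0.5hr RT. Homogeneous time-resolved fluorescence cAMP detection after 1hr, expressed as 665/615 nm ratio.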

[13] = target: Beta-2 adrenergic receptor (Homo sapiens) (UniProt P07550); experiment: Adrenergic beta2 receptor (ADRB2) small molecule agonists, cell-based qHTS assay (AID 1963593);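 also: CHO cells stably overexpressing human ADRB2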
Method in brief: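 CHO cells stably over-expressing ADRB2 were plated overnight at 37C, then dosed with compounds plus a stimulation mix containing 100uM IBMX and 25uM Ro-20-1724 for 0.5hr at room temperature. cAMP was measured by HTRF competition, 1hr.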

[14] = target: D(2) dopamine receptor (Homo sapiens) (UniProt P14416); experiment: Dopamine D2 receptor (DRD2) small molecule agonists, cell-based qHTS assay (AID 1963594); also: nearly all actives have a fitted effect of over 35% in size
Method in brief: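 HEK293 cells stably expressing human DRD2, pre-treated with PDE inhibitor Ro20-1724 (0.1 mM final) and compound 10 min at room temperature, then stimulated with NKH477 (200nM […]) for 30 min. cAMP read by HTRF (665/620 nm).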

[15] = target: D(2) dopamine receptor (Homo sapiens) (UniProt P14416); experiment: Dopamine D2 receptor (DRD2) small molecule antagonists, cell-based qHTS assay (AID 1963595; active = well fitted inhibition curve with a large enough effect in the signal ratio in the repeat runs, with a control signal flat; the % refers to the signal ratio)
Method in brief: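 Antagonism was scored as restored cAMP in HEK293-DRD2 cells. These cells were stimulated with 200 nM NKH477 and 12 nM quinpirole for 30 min at room temperature, in the presence of 0.1 mM Ro20-1724.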

[16] = p53 small molecule agonists, cell-based qHTS assay with rat liver microsomes: qHTS cell viability counter screen (AID 1963580); also: nearly all actives have a fitted effect of over 45% in size
Method in brief: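 After the beta-lactamase ratio was read, CellTiter-Glo was added to the same wells and luminescence measured at 30 min; cells had been treated 16 h at 37 C with compounds, rat liver microsomes and NADPH (0.5 mg/mL final each).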

[17] = cAMP Responsive Elements (CRE) small molecule antagonists, cell-based qHTS assay (AID 1963591; active = well fitted inhibition curve with a large enough effect in the signal ratio in the repeat runs, not every such curve was filed as active; the % refers to the signal ratio)
Method in brief: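 HEK293T CRE-bla; 18 h preincubation; compound pin-transfer; NKH477 0.25 uM final, 3 h, 37 C; LiveBLAzer FRET substrate 2 h RT.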

[18] = p53 small molecule agonists, cell-based qHTS assay with human liver microsomes: qHTS cell viability counter screen (AID 1963579); also: nearly all actives have a fitted effect of over 45% in size
Method in brief: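 Luminescent CellTiter-Glo read-out, 30 min at room temperature, gauged cytotoxicity in p53RE-bla cells exposed 16 h at 37 C to DMSO-dissolved compounds with metabolic activation by human liver microsomes and NADPH, each 0.5 mg/mL final.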

[19] = p53 small molecule agonists, cell-based qHTS assay with human liver microsomes (AID 1963577);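 also: p53 response element beta-lactamase reporter cells with liver microsomes plus NADPH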
Method in brief: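 p53RE-bla cells; 5 h settle, 37 C/5% CO2; cpd + HLM 0.5 mg/mL + NADPH 0.5 mg/mL (final); 16 h 37 C; LiveBLAzer 2 h RT dark; fluorescence readout.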

[20] = p53 small molecule agonists, cell-based qHTS assay with rat liver microsomes (AID 1963578)
Method in brief: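 Rat liver microsome activation: microsomes 0.5 mg/mL, NADPH 0.5 mg/mL final; p53RE-bla cells, 16 h 37 C; LiveBLAzer readout, 2 h RT dark.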
% is scaled to controls: 0 for no effect and ±100 for the full control effect.

Sequence of Beta-2 adrenergic receptor (Homo sapiens) (P07550 whole entry, looked up): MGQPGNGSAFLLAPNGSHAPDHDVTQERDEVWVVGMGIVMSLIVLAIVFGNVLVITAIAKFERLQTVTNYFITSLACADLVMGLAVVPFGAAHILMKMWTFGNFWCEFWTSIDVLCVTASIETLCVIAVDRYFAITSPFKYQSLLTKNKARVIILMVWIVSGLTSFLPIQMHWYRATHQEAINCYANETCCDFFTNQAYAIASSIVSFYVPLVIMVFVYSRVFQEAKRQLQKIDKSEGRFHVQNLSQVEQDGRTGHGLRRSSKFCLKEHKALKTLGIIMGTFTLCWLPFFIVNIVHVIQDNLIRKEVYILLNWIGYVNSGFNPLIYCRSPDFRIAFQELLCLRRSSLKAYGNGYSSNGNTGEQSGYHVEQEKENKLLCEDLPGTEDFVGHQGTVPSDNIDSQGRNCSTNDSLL
Sequence of D(2) dopamine receptor (Homo sapiens) (P14416 whole entry, looked up): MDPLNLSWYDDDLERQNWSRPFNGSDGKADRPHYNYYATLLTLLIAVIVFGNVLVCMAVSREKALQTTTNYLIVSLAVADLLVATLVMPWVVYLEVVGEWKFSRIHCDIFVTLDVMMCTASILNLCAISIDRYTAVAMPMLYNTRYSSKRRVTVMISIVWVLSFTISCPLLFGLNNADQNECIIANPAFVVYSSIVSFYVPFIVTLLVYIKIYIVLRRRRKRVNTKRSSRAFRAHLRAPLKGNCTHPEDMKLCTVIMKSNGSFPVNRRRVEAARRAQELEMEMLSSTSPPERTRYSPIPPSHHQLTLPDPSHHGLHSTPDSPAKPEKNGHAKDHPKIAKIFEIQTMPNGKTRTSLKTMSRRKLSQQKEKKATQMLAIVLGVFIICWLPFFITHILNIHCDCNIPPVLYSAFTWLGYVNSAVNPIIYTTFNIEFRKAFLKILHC
Sequence of Muscarinic acetylcholine receptor M1 (Homo sapiens) (P11229 whole entry, looked up): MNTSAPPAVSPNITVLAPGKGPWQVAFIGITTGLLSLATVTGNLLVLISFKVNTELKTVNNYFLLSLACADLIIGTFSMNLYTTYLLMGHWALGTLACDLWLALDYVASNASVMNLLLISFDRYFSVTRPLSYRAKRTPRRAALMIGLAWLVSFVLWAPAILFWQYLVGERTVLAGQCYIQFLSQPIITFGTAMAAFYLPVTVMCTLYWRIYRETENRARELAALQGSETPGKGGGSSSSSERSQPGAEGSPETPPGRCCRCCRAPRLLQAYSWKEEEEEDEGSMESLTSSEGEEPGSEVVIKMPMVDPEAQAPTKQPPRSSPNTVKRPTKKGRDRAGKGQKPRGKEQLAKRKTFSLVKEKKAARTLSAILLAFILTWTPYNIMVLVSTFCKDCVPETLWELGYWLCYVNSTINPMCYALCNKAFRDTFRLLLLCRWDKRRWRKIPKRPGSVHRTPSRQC
Sequence of KiSS-1 receptor (Homo sapiens) (Q969F8 whole entry, looked up): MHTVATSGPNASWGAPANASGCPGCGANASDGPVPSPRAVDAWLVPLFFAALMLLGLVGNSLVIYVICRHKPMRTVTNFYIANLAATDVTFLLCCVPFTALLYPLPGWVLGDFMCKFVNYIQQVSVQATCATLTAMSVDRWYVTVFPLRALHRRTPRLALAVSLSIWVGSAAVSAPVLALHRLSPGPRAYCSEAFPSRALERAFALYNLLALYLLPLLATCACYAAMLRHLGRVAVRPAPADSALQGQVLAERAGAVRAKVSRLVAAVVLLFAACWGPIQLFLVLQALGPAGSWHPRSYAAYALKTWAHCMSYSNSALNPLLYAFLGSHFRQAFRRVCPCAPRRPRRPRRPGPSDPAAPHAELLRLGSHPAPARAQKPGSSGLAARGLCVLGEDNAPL
Sequence of 5-hydroxytryptamine receptor 2A (Homo sapiens) (P28223 whole entry, looked up): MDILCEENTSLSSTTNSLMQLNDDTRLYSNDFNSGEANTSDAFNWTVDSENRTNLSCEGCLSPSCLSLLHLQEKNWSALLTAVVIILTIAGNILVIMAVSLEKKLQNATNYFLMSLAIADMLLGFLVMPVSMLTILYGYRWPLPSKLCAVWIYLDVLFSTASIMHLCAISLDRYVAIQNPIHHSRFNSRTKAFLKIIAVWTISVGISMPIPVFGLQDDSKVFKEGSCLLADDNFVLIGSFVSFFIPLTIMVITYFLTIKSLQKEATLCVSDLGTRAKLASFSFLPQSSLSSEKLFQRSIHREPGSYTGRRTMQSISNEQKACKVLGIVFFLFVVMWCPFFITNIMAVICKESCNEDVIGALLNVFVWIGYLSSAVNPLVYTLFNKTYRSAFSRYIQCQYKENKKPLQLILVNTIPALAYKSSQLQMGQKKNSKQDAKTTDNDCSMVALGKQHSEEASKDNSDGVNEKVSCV
Sequence of Gonadotropin-releasing hormone receptor (Homo sapiens) (P30968 whole entry, looked up): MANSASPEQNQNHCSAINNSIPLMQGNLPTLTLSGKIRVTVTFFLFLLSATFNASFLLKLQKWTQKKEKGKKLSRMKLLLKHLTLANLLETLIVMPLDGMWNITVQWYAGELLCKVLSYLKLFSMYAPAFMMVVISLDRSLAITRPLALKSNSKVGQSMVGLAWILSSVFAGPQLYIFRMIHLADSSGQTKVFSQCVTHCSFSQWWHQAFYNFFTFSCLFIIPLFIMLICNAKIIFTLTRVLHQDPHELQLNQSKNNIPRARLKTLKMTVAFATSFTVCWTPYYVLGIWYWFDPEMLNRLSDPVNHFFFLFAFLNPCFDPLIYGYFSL

O=[N+]([O-])c1ccc(O)c2ncccc12
inactive: Potency [1] | Potency [2] | Potency [3] | Potency [4] | Potency [5] | Potency [6] | Potency [7] | Potency [8] | Potency [9] | Potency [10] | Potency [11] | Potency [12] | Potency [13] | Potency [14] | Potency [15]

CC(C)O.CC(C)O.CCOC(=O)/C=C(\C)O.CCOC(=O)/C=C(\C)O.[Ti]
inactive: Potency [1] | Potency [2] | Potency [3] | Potency [4] | Potency [16] | Potency [5] | Potency [7] | Potency [9] | Potency [10] | Potency [11] | Potency [17] | Potency [12] | Potency [13] | Potency [14] | Potency [15]

Cn1cc(C(=O)[C@@H]2CCc3nc[nH]c3C2)c2ccccc21
inactive: Potency [1] | Potency [2] | Potency [3] | Potency [4] | Potency [16] | Potency [7] | Potency [8] | Potency [9] | Potency [10] | Potency [11] | Potency [17] | Potency [12] | Potency [14] | Potency [15]

CCCCCOC(=O)c1ccc(O)cc1
active: Potency [7] 9.54 µM | Potency [8] 35.1 µM
inactive: Potency [1] | Potency [2] | Potency [3] | Potency [4] | Potency [16] | Potency [5] | Potency [10] | Potency [12] | Potency [13] | Potency [14]

CC1=C(C=O)C(C)(C)CCC1
inactive: Potency [1] | Potency [2] | Potency [3] | Potency [18] | Potency [16] | Potency [5] | Potency [7] | Potency [8] | Potency [9] | Potency [10] | Potency [11] | Potency [17] | Potency [12] | Potency [13] | Potency [14] | Potency [15]

CC(C)(C)C1=CC(=O)C=C(C(C)(C)C)C1=O
inactive: Potency [1] | Potency [2] | Potency [3] | Potency [4] | Potency [16] | Potency [7] | Potency [8] | Potency [9] | Potency [10] | Potency [11] | Potency [17] | Potency [12] | Potency [14] | Potency [15]

CCCNCC(O)COc1ccccc1C(=O)CCc1ccccc1 (stereo unspecified)
active: Potency [12] 0.841 µM
inactive: Potency [1] | Potency [2] | Potency [3] | Potency [4] | Potency [6] | Potency [11] | Potency [17] | Potency [14] | Potency [15]

CCC(Cl)CC(Cl)C(Cl)C(Cl)C(Cl)C(C)Cl (stereo unspecified)
inactive: activity change, negative = cytotoxicity [1] 2.55% [at 19 µM] | activity change [2] -1.19% [at 11.8 µM, active compounds read high] | activation [3] -1.96% [at 15.8 µM] | activation [4] 0.622% [at 11.8 µM] | activity change, negative = cytotoxicity [16] -14% [at 13.5 µM] | activity, negative = inhibition [7] -18.7% [at 12.7 µM] | activation [8] -1.32% [at 15.9 µM] | activity, negative = inhibition [9] -3.76% [at 12.6 µM] | activation [10] -0.121% [at 15.8 µM] | activity change, negative = inhibition [17] 6.46% [at 18.9 µM] | activity change, negative = inhibition [12] -8.4% [at 19 µM] | activation [14] -1.17% [at 19 µM]

O=C(NOCC1CC1)c1ccc(F)c(F)c1Nc1ccc(I)cc1Cl
inactive: Potency [2] | Potency [3] | Potency [19] | Potency [20] | Potency [18] | Potency [8] | Potency [9] | Potency [10] | Potency [12] | Potency [14] | Potency [15]
active: Potency [1] 29.8 µM | Potency [6] 19.9 µM
